# ADAM17 inh: ADAM17 inhibition, QFRET primary screen. recombinant ADAM17, EDANS/DABCYL FRET peptide cleavage. inhibition, % at 6.95 µM. 370,000 tested, 0.83% active;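 active means inhibition above the mean of compounds lying between control limits plus 3 SD, set per campaign, cut at about 8.5% in these data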
# PLC-beta3 inh: PLC-beta3 (human) inhibition, primary screen | AID 720704 | inhibition, % at 12.2 µM | 370,000 tested, 0.18% active | Q01970 | Purified PLC-beta3, fluorogenic substrate, fluorescence; in the data active means inhibition above about 11%
# proKLK7 act: proKLK7 (human) activation, primary screen. purified proKLK7, EDANS-DABCYL substrate fluorescence; 100% is mature enzyme control, 0% vehicle. activation, % at 7 µM. 370,000 tested, 0.9% active;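 active means activation above the mean of all tested compounds plus 3 SD, computed per campaign excluding outliers beyond control limits, cut at about 13% in these data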
# ADAM10 inh: inhibitors of human ADAM10 | inhibition, % at 7 µM | O14672 | recombinant ADAM10, EDANS/DABCYL FRET peptide cleavage, 3 h | AID 720582 | 370,000 tested, 0.62% active;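 active means inhibition above a per-campaign cutoff equal to the mean of compounds falling between control-based bounds plus 3 SD, cut at about 20% in these data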
# PLC-gamma1 inh: inhibitors of human phospholipase C gamma1. inhibition, % at 12.2 µM. P19174. purified PLC-gamma1, fluorogenic substrate, fluorescence. AID 720700. 370,000 tested, 0.84% active; in the data active means inhibition above about 9.5%
# ADAM10 confirm: confirmation of inhibitors of human ADAM10; ADAM10 QFRET peptide cleavage, EDANS fluorescence; 2,100 tested, 1% active; inhibition, % at 6.95 µM; shares compounds with ADAM10 inh;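 active means inhibition above about 20% chosen separately for each screening run, limit read from the data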
# ADAM17 counter: inhibits human ADAM17 in ADAM10 exosite counter-screen; ADAM17 QFRET peptide cleavage, EDANS fluorescence; 2,100 tested, 0.5% active; inhibition, % at 6.95 µM; shares compounds with ADAM10 inh;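 active means mean triplicate inhibition above the solvent-only control wells' mean plus 3 SD, cut at about 12% in these data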
# ADAM10 counter: ADAM10 inhibition, counter-screen for ADAM17 exosite hits; shares compounds with ADAM17 inh; inhibition, % at 6.95 µM; recombinant ADAM10, EDANS/DABCYL FRET peptide cleavage, 3 h; 2,900 tested, 47% active;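 active means mean inhibition over the triplicate runs exceeds the activity threshold set in the earlier primary screen, cut at about 20% in these data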
# ADAM17 confirm: confirmation of inhibitors of human ADAM17; 2,900 tested, 65% active; inhibition, % at 6.95 µM; shares compounds with ADAM17 inh; recombinant ADAM17, EDANS/DABCYL QFRET peptide cleavage;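 active means mean inhibition across replicates above the hit cutoff set in the primary screen, cut at about 8.5% in these data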
# A number is an active result; – = inactive; · = no result given. The list is not random: actives were taken first. Their share in the collection is about 2.9%.
SMILES,ADAM17 inh,PLC-beta3 inh,proKLK7 act,ADAM10 inh,PLC-gamma1 inh,ADAM10 confirm,ADAM17 counter,ADAM10 counter,ADAM17 confirm
O=C(CSc1nc2ccccc2[nH]1)Nc1nc(-c2cccc(Br)c2)cs1,22.8,–,–,49.8,–,22.8,–,39.6,23.9
CCNC(=S)NNC(=O)c1cccs1,–,–,–,–,–,·,·,·,·
CC(=O)n1cc([C@@H]2C=C(C(=O)Nc3ccccc3)O[C@H](OCc3ccc(CO)cc3)C2)c2ccccc21,8.9,–,–,31,–,–,–,–,14
CCOc1ccc(C(Nc2cccnc2)c2cc(Cl)c3cccnc3c2O)cc1 (stereo unspecified),14.7,–,–,21.7,–,45.0,15.2,49.1,27.8
CCOc1cc(C(c2c(C)[nH][nH]c2=O)c2c(C)[nH][nH]c2=O)ccc1OC(=O)c1cccc([N+](=O)[O-])c1,24,–,–,27,–,–,–,–,–
O=C1CC(N2CCC(c3nc4ccccc4[nH]3)CC2)C(=O)N1c1cccc(F)c1 (stereo unspecified),–,–,–,–,–,·,·,·,·
S=C(NCc1ccccn1)Nc1ccc(Cl)cc1,–,–,–,–,–,·,·,·,·
C/C=C/COC(=O)c1[nH]c2c(c1C)C(=O)CC(c1ccc(N(C)C)cc1)C2 (stereo unspecified),–,–,–,65,–,–,–,·,·
C/C=C(\C)C(=O)OC(C)(C)[C@@H]1Cc2cc3ccc(=O)oc3cc2O1,–,–,–,–,–,·,·,·,·
COc1ccc(NC(=S)Nc2nc(CC(=O)Nc3ccccc3OC)cs2)cc1,9.3,–,–,24,–,–,–,–,14
CC(C)[C@H](NC(=O)c1ccccc1Br)C(=O)OCc1nc2ccsc2c(=O)[nH]1,–,–,–,–,–,·,·,·,·
COc1ccc(S(=O)(=O)n2nc(OC(=O)c3cccs3)cc2N)cc1,–,–,–,–,–,·,·,·,·
CCOC(=O)C1=C(C)N(Cc2ccccc2)C(=O)NC1c1ccccc1OS(=O)(=O)c1ccccc1[N+](=O)[O-] (stereo unspecified),9.8,–,–,21,–,–,–,49,21
Cc1ccc(-c2onc(C)c2C)cc1S(=O)(=O)N1CCOc2ccccc21,14,–,–,21,–,–,–,–,–
O=C(c1ccc(Br)o1)N1CCN(c2ccc3nnc(-c4ccccc4)n3n2)CC1,–,–,–,–,–,·,·,·,·
CC(C)C[C@H](NC(=O)c1nc[nH]c1C(=O)NCC(=O)OCc1ccccc1)C(=O)OC(C)(C)C,8.9,–,–,23,–,–,–,33,16
CC(C)(C)c1ccc(-c2nnc(SCC(=O)Nc3ccc(S(=O)(=O)Nc4nccs4)cc3)n2-c2ccc(Cl)cc2)cc1,12.9,–,–,26.7,–,–,–,26.6,16.5
CCOC1=NS(=O)(=O)c2ccccc21,–,–,–,–,–,·,·,·,·
CC(=O)c1ccc(NC(=O)COC(=O)Cc2ccsc2)cc1,–,–,–,–,–,·,·,·,·
CC1(C(=O)NCc2cccc3ccccc23)CCN1Cc1ccccc1OC(F)F (stereo unspecified),–,–,–,21,–,–,–,·,·
CC(C)C[C@H](NC(=O)c1[nH]cnc1C(=O)N[C@@H](C)C(=O)OCc1ccccc1)C(=O)OC(C)(C)C,14,–,–,29,–,–,–,39,21
CN(C)S(=O)(=O)n1cc(/C=C(\NC(=O)c2ccccc2Cl)C(=O)NCCCN2CCOCC2)c2ccccc21,–,–,–,–,–,·,·,·,·
CN1CCN(c2ccc([N+](=O)[O-])c(-n3nc(-c4ccccc4)c4ccccc4c3=O)c2)CC1,13,–,–,20,9.6,–,–,–,9.7
Cc1ccc(C(=O)N2CCN(C3c4cccc5cccc(c45)C3NS(=O)(=O)c3ccccc3)CC2)cc1 (stereo unspecified),11.2,–,–,24.3,–,–,–,–,11.9
CCOC(=O)c1sc(NC(=O)CSc2n[nH]c(CC(C)C)n2)nc1C,8.8,–,–,27,–,–,–,–,–
SMILES,ADAM17 inh,PLC-beta3 inh,proKLK7 act,ADAM10 inh,PLC-gamma1 inh,ADAM10 confirm,ADAM17 counter,ADAM10 counter,ADAM17 confirm
Cc1ccc(S(=O)(=O)N(C)C[C@@H]2OCc3ccccc3-c3c(n(C)c4ccccc34)C(=O)N([C@H](C)CO)C[C@@H]2C)cc1,12,–,–,27,–,–,–,39,21
CC12CC(c3ccccc3O1)N(C(=O)c1ccco1)C(=O)N2c1ccccc1 (stereo unspecified),–,–,–,–,–,·,·,·,·
CCOC(=O)c1c2c(n(C)c1C)C(=O)C(=O)c1ccc(Br)cc1-2,–,–,–,–,–,·,·,·,·
O=C1OCCN1C(=O)[C@H]1[C@H](c2ccc([N+](=O)[O-])cc2)C(c2ccc(F)cc2)=NN1c1ccccc1,9.0,–,–,21.1,–,–,–,36.0,17.5
O/N=C/c1cc(Br)ccc1OCc1cccc(F)c1,11,–,–,28,–,–,–,–,9.5
Cc1ccccc1-c1cnc(C(O)c2ccc(-c3ccccc3)cc2)[nH]1 (stereo unspecified),9.1,–,–,23,–,–,–,–,–
Cc1ccc(Nc2nnc(SCC(=O)c3ccc(Br)s3)s2)c(C)c1,8.7,–,–,24.1,–,–,–,–,9.9
Cc1ccc(-c2nnc(SCC(=O)Nc3ccc4c(c3)OCCO4)n2-c2ccc(Cl)cc2)cc1,–,–,–,–,–,·,·,·,·
CC(C)Oc1ccc(CNC(=S)Nc2ccccc2)cc1Cl,–,–,–,–,–,·,·,·,·
O=C(NCc1ccccc1)C1=C[C@H](c2ccc(Br)cc2)C[C@H](OCc2ccc(CO)cc2)O1,9.9,–,–,21,–,–,–,28,18
CNc1oc(-c2cccs2)nc1C#N,–,–,–,–,–,·,·,·,·
CC(C)C[C@H](NC(=O)c1nc[nH]c1C(=O)NCC(=O)OC(C)(C)C)C(=O)OC(C)(C)C,13,–,–,26,–,–,–,30,15
CCN(c1ccccc1)S(=O)(=O)c1ccc(C(=O)Nc2cccc(NC(C)=O)c2)cc1,8.9,–,–,22.1,–,–,–,–,–
CCNC(=O)COc1ccc(CC)cc1,–,–,–,–,–,·,·,·,·
CCc1cccc(CC)c1NC(=O)COC(=O)CC1c2ccccc2CCN1S(=O)(=O)c1ccc(F)cc1 (stereo unspecified),14.0,–,–,23.0,–,–,–,–,–
